Results published in PubChem BioAssay (NCI).
About 83,000 compounds went through this panel and 20% of them were active in at least one assay; those are over-represented in the sample as a whole.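 Testing used 96-well plates and a 48-hour single-concentration exposure. Example: -40 means 40% of the starting cells died.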 Values without a mark were called inactive. The source made the active and inactive calls. The calls were made as follows: active = growth percent below 10; inactive = the rest.

Test system: M14 melanoma
Assay: NCI-60 one-dose screen, 48 h (100 = growth as untreated, 0 = no growth, -100 = all killed)
Details: 10 µM unless noted

SMILES | growth
Cc1cc2c([nH]1)CSc1cc(S(=O)(=O)c3ccccc3)c(=O)[nH]c1-2 | -13.7% [100 µM] (active)
CC1=C(Nc2ccc(N3CCN(C)CC3)cc2)C(=O)c2cncnc2C1=O | 105%
CCCCCCC1(C)NCCO1 (stereo not drawn) | 104%
C#CCOc1cccc(Nc2ncnc3ccc(NC(=O)CCl)cc23)c1 | -47.8% (active)
COc1ccc(C(=O)C2C(c3ccc(OC)cc3)CN(C)C23C(=O)Nc2ccccc23)cc1 (stereo not drawn) | 98.9%
CCN(CC)CCNC(=O)c1cn2ncnc(Oc3ccc(NC(=O)Nc4ccc(Cl)c(C(F)(F)F)c4)c(F)c3)c2c1C | -83.2% (active)
CC(=O)OCc1nc(C#N)c(N(C)C)o1 | 99.8%
CN[C@]12CC3(C=CC(=O)C=C3)O[C@@]1(Cc1ccc(OC)cc1)N(C)C(=O)N2 | 9.52% (active)
C=C(CNCCc1ccc(O)cc1)[C@@H]1CC[C@]2(CO)CC[C@]3(C)[C@H](CC[C@@H]4[C@@]5(C)CCC(NCCO)C(C)(C)[C@@H]5CC[C@]43C)[C@@H]12 (stereo partly drawn) | -89.3% (active)
O=C1/C(=C\c2cn(-c3ccccc3)nc2-c2ccc(-c3cccs3)cc2)CCc2ccccc21 | 39.1%
Cc1ccc(-c2nn(-c3ccccc3)cc2C=C2C(=O)ON=C2C(C)C)cc1 | 65.8%
CC/C(=C(/c1ccc(Cl)cc1)c1ccc(OCCN2CCCC2)cc1)c1ccc(OC)cc1 | 50.3%
Cc1c(-c2nc3ccc(F)cc3c(=O)[nH]2)c2ccccc2n1C | 18.2%
COC1=CC(c2ccc[nH]2)=N/C1=C\c1[nH]c(C)c(C(=O)OCc2ccccc2)c1C | -73.9% (active)
COc1ccc(C/C(C)=C(/c2ccc(OCCN3CCCCC3)cc2)c2ccc(OC(=O)NCc3ccccc3)cc2)cc1 | -92.3% (active)
CC(C)N1CN2C(=S)NC3C2N(C1)C(=S)N3C (stereo not drawn) | 105%
CCCCN[C@H]1CC[C@@]2(C)[C@@H](CC[C@@]3(C)[C@H]2[C@H](O)C[C@H]2/C(=C(\CCC=C(C)C)C(=O)OC)[C@@H](OC(C)=O)C[C@@]23C)[C@@H]1C | 96.2%
O=[N+]([O-])c1ccc(-c2nc(N3CCOCC3)c3c4c(sc3n2)CCCC4)cc1 | 85.6%
COc1cc(N2C(=O)[C@H](O)C2c2ccc(SC)cc2)cc(OC)c1OC (stereo partly drawn) | 6.4% (active)
C#Cc1ccc(NC(=O)c2ccc(/C=C/C(=O)c3nccn3C)cc2)cc1 | -69.8% (active)
Cc1nnc(NC(=O)c2nc(S(=O)(=O)Cc3ccc(F)cc3)ncc2Cl)s1 | 83.8%
Cc1ccccc1/C=C1\CN(C(=O)OC(C)(C)C)C/C(=C\c2ccccc2C)C1=O | 30.7%
C[C@]12C=CC(=O)C=C1CCC1C2[C@@H](O)C[C@@]2(C)C1CC[C@]2(O)C(=O)COC(=O)CCC(=O)O (stereo partly drawn) | 106%
O=C(Cn1c2c(c3ccccc31)CCCC2)Nc1ccc(-c2nc3ccccc3s2)cc1 | 108%
Cc1cc(Cl)ccc1Nc1nc(C(F)(F)F)ccc1C(=O)N/N=C/c1ccc([N+](=O)[O-])cc1 | 26.9%
O=C(Nn1c2c(sc1=NCc1ccccc1)C(=O)c1ccccc1C2=O)c1cc2ccc1CCc1ccc(cc1)CC2 | 19.3%
CC(C)c1ccc(COCc2cc(CN3CCCC3)c(O)c3ncccc23)cc1 | -6.21% (active)
Cn1cccc1C(=O)C1C(c2cccc([N+](=O)[O-])c2)C2C3CCCCC3CN2C12C(=O)Nc1ccc(Cl)cc12 (stereo not drawn) | 52.4%
